1 sequence from PMC7862700, “An all-to-all approach to the identification of sequence-specific readers for epigenetic DNA modifications on cytosine” can be followed below.

What all share (test): DAPPL (digital affinity profiling via proximity ligation, sequencing); 10 mM Tris-HCl pH 7.5, 50 mM NaCl, 1 mM DTT, 4% glycerol, room temperature, 30 min; GST-TFs on glutathione beads, 16-mer random dsDNA library, 0.1% formaldehyde crosslink after washing; high values mean tight binding
One experiment deals with T1, FLI1 (Homo sapiens, UniProt Q01543 1-452).
T1 sequence: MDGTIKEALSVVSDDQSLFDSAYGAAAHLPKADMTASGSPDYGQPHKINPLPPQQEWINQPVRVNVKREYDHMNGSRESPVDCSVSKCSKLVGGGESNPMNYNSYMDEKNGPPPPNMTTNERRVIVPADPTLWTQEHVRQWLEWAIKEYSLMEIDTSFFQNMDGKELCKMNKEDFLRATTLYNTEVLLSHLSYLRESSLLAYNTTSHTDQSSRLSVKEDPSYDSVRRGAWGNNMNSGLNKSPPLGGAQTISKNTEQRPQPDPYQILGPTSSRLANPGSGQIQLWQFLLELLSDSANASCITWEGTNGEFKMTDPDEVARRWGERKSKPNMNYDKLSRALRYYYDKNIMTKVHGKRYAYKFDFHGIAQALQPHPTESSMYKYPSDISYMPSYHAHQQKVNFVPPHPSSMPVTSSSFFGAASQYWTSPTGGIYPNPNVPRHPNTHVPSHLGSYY
The conditions noted are these: protein: recombinant; tags: N-terminal GST; dsDNA, one strand shown. In short, it runs like this:
(§1)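 The binding signal reported is, for every hexamer, its read frequency for a factor over its read frequency for the tag-only sample. Reads came from pools of yeast-expressed, GST-fused human transcription factors on glutathione beads, barcoded with DNA and mixed with that sample, which were incubated with 200 nmole of a random double-stranded 16-mer DNA library in Tris/NaCl/DTT/glycerol buffer at room temperature for 30 min. After washing, the pools were crosslinked with 0.1% formaldehyde, proximity-ligated with BsaI/T4 ligase for 1 h at 37 °C, PCR-amplified and sequenced on an Illumina NextSeq500.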

In a further experiment the target is T2, ELK1 (Homo sapiens, UniProt P19419 1-428).
T2 sequence: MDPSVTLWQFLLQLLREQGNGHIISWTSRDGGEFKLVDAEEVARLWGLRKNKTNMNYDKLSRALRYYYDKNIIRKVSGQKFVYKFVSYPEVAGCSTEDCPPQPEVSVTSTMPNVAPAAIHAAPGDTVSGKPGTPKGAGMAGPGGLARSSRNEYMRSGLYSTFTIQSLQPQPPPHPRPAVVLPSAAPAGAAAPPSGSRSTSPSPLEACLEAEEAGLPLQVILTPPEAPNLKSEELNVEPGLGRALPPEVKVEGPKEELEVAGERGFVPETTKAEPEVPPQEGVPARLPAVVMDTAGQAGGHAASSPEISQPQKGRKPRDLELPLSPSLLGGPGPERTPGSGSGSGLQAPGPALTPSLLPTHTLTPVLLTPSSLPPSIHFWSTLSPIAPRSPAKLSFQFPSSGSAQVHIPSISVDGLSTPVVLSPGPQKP
The note with it: protein: recombinant; tags: N-terminal GST; dsDNA, one strand shown. Summed up: as §1

The target in the next experiment is T3, GABPA (Homo sapiens, UniProt Q06546 1-454).
T3 sequence: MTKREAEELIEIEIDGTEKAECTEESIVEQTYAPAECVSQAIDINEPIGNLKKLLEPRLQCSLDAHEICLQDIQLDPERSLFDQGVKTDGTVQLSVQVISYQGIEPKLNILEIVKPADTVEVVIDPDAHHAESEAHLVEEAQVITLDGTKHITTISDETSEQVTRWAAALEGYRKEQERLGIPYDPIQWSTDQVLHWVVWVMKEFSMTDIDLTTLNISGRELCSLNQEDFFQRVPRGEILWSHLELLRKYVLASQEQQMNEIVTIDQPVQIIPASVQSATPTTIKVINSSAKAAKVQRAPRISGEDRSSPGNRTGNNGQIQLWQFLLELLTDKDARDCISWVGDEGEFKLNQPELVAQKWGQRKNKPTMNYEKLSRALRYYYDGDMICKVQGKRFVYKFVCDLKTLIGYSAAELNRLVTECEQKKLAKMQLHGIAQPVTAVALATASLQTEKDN
The note with it: protein: recombinant; tags: N-terminal GST; dsDNA, one strand shown. Summed up:
as §1

Another experiment concerns the target T4, ERG (Homo sapiens, UniProt P11308 1-479).
T4 sequence: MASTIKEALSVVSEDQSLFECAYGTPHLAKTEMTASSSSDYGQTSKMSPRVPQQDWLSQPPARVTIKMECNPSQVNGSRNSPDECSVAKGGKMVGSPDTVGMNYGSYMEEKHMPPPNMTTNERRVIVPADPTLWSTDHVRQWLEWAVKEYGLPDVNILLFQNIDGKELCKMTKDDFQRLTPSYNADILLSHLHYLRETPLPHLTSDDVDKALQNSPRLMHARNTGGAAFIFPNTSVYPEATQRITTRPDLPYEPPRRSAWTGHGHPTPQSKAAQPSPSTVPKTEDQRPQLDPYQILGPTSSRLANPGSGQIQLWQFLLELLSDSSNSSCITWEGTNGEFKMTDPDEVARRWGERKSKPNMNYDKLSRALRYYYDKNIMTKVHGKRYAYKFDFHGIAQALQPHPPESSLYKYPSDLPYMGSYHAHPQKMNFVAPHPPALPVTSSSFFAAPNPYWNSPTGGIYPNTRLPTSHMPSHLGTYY
The note with it: protein: recombinant; tags: N-terminal GST; dsDNA, one strand shown. In short, it runs like this: as §1

The target in another experiment is ELF1 (Homo sapiens, UniProt P32519 1-619). The conditions noted are these: protein: recombinant; tags: N-terminal GST; dsDNA, one strand shown. Summed up:
as §1

A further experiment concerns the target T5, EHF (Homo sapiens, UniProt Q9NZC4 1-300).
T5 sequence: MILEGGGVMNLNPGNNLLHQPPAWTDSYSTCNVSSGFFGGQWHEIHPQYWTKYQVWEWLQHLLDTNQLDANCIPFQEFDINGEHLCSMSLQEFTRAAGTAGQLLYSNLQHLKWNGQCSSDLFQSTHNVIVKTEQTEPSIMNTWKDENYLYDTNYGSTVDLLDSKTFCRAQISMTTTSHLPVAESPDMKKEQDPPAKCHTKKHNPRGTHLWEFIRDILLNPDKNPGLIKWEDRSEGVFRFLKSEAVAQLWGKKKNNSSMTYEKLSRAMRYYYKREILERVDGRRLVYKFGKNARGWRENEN
The conditions noted are these: protein: recombinant; tags: N-terminal GST; dsDNA, one strand shown. In short, it runs like this:
as §1

Another experiment concerns the target SPI1 (Homo sapiens, UniProt P17947 1-270). The conditions noted are these: protein: recombinant; tags: N-terminal GST; dsDNA, one strand shown. Summed up: as §1
The next experiment has as its target SPIB (Homo sapiens, UniProt Q01892 1-262). The note with it: protein: recombinant; tags: N-terminal GST; dsDNA, one strand shown. Summed up:
as §1

In another experiment the target is T6, ELK3 (Homo sapiens, UniProt P41970 1-407).
T6 sequence: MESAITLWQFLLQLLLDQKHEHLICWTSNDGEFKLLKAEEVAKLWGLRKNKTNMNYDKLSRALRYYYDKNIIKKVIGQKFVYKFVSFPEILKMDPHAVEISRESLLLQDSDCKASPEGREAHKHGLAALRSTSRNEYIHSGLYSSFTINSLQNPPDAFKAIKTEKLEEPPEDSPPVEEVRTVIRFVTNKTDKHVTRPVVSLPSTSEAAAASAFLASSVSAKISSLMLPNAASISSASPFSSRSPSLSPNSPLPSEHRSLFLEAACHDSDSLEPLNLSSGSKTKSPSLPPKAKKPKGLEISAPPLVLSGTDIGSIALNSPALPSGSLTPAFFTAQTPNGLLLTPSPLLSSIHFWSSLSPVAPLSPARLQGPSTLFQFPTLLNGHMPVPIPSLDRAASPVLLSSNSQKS
The conditions noted are these: protein: recombinant; tags: N-terminal GST; dsDNA, one strand shown. In short, it runs like this: as §1

The next experiment deals with T7, FEV (Homo sapiens, UniProt Q99581 1-238).
T7 sequence: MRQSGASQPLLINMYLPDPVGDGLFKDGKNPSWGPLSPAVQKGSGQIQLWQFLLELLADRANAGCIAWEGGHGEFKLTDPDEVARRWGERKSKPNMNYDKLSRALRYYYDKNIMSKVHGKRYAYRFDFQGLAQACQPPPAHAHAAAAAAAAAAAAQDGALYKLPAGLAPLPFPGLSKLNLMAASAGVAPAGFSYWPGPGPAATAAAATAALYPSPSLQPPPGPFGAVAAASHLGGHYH
The conditions noted are these: protein: recombinant; tags: N-terminal GST; dsDNA, one strand shown. Summed up: as §1

The target of a further experiment is ETV5 (Homo sapiens, UniProt P41161 1-510). The conditions noted are these: protein: recombinant; tags: N-terminal GST; dsDNA, one strand shown. In short, it runs like this: as §1
Sequence of ETV5 (P41161 whole entry): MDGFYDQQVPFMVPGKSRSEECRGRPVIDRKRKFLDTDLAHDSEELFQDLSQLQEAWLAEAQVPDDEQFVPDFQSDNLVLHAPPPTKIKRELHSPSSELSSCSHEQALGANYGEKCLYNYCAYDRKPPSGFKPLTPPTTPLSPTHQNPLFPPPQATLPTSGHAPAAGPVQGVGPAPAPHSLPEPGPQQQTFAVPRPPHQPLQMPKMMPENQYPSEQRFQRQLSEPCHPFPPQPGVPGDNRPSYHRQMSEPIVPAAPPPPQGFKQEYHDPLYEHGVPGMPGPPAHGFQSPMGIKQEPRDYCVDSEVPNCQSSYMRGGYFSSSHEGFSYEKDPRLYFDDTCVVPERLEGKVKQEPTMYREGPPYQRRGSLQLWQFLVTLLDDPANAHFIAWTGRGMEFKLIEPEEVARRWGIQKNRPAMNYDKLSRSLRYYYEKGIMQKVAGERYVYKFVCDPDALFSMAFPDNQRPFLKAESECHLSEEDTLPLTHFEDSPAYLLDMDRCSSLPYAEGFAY
A further experiment addresses HSF1 (Homo sapiens, UniProt Q00613 1-529). The note with it: protein: recombinant; tags: N-terminal GST; chain copies: 3; dsDNA, one strand shown. Summed up:
as §1

Another experiment has as its target T8, SPIC (Homo sapiens, UniProt Q8N5J4 1-248).
T8 sequence: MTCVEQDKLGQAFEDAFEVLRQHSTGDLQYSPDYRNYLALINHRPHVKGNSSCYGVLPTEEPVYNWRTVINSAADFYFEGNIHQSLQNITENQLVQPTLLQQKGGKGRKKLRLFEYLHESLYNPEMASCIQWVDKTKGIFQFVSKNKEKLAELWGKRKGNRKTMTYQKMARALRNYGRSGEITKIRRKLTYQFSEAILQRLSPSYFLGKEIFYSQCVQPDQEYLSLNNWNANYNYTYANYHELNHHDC
The note with it: protein: recombinant; tags: N-terminal GST; dsDNA, one strand shown. In short, it runs like this: as §1

Another experiment concerns the target ELF4 (Homo sapiens, UniProt Q99607 1-663). The note with it: protein: recombinant; tags: N-terminal GST; dsDNA, one strand shown. In short, it runs like this: as §1
A further experiment addresses T9, ELK4 (Homo sapiens, UniProt P28324-2 1-405).
T9 sequence: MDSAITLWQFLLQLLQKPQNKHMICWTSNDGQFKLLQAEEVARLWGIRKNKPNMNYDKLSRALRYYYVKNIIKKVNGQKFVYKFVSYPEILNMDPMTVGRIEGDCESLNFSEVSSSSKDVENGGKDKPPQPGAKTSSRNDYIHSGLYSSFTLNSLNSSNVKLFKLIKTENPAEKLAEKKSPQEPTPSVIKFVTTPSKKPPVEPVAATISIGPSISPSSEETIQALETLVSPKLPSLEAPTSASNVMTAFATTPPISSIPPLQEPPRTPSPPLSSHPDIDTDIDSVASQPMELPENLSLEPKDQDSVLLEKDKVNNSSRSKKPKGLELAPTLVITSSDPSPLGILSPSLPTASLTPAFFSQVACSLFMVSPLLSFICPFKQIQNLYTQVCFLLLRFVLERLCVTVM
The note with it: protein: recombinant; tags: N-terminal GST; dsDNA, one strand shown. Summed up:
as §1

In another experiment the target is T10, ETV2 (Homo sapiens, UniProt O00321 1-342).
T10 sequence: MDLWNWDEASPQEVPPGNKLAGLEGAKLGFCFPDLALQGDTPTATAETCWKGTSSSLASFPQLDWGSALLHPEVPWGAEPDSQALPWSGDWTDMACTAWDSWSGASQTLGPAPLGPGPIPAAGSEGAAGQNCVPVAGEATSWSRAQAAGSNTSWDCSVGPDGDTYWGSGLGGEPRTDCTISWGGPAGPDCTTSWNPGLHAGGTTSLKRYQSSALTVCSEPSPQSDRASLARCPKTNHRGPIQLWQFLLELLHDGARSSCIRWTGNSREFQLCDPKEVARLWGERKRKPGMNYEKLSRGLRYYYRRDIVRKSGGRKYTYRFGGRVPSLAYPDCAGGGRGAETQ
The conditions noted are these: protein: recombinant; tags: N-terminal GST; dsDNA, one strand shown. Summed up:
as §1

In the next experiment the target is T11, ELF3 (Homo sapiens, UniProt P78545 1-371).
T11 sequence: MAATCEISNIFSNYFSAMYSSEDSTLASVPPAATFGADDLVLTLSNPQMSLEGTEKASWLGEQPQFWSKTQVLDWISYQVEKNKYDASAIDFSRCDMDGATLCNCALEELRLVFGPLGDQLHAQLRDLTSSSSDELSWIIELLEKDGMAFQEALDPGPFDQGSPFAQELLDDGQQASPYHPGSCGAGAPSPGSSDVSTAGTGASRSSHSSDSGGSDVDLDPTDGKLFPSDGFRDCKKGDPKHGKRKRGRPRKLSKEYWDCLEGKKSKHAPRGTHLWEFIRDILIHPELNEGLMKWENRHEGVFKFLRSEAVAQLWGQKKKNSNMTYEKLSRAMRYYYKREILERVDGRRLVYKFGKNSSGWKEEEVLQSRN
The conditions noted are these: protein: recombinant; tags: N-terminal GST; dsDNA, one strand shown. In short, it runs like this:
as §1

Sequence of HSF1 (Q00613 whole entry): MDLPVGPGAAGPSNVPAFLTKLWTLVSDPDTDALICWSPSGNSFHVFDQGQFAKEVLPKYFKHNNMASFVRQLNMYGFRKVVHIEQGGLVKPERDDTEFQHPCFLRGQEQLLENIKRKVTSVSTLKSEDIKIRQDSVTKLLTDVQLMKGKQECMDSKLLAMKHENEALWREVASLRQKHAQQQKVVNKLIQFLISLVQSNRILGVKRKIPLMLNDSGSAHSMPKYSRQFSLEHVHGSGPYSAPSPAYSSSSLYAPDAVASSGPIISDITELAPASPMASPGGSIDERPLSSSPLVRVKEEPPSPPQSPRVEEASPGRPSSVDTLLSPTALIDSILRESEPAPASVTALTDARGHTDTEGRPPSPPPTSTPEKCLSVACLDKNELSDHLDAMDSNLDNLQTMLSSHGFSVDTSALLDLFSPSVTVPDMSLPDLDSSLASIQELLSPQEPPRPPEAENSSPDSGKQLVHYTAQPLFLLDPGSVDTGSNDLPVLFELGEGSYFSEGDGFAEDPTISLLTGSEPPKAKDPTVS
Sequence of SPIB (Q01892 whole entry): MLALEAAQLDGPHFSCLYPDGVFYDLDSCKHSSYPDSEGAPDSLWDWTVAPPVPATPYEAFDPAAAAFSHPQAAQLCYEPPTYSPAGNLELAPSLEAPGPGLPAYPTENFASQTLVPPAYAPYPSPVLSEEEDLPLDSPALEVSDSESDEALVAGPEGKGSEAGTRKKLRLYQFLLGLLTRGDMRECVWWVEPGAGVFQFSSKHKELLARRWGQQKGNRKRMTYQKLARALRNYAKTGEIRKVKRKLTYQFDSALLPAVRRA
Sequence of ELF4 (Q99607 whole entry): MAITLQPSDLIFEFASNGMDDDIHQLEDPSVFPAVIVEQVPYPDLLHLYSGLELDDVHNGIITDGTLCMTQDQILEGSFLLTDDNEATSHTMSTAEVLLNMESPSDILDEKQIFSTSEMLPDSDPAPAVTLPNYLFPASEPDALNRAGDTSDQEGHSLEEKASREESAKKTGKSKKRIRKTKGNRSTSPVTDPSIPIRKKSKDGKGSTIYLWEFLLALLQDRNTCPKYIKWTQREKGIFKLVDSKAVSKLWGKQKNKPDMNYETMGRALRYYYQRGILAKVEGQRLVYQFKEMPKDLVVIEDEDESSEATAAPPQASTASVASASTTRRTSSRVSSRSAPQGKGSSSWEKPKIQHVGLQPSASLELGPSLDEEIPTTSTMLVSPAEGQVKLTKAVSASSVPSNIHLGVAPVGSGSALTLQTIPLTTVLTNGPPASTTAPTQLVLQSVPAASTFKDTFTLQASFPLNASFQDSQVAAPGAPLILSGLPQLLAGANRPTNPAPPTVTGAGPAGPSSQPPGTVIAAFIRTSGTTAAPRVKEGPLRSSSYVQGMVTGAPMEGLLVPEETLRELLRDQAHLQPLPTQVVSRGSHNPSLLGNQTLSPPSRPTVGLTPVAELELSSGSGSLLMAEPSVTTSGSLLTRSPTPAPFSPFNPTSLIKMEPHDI
Sequence of ELF1 (P32519 whole entry): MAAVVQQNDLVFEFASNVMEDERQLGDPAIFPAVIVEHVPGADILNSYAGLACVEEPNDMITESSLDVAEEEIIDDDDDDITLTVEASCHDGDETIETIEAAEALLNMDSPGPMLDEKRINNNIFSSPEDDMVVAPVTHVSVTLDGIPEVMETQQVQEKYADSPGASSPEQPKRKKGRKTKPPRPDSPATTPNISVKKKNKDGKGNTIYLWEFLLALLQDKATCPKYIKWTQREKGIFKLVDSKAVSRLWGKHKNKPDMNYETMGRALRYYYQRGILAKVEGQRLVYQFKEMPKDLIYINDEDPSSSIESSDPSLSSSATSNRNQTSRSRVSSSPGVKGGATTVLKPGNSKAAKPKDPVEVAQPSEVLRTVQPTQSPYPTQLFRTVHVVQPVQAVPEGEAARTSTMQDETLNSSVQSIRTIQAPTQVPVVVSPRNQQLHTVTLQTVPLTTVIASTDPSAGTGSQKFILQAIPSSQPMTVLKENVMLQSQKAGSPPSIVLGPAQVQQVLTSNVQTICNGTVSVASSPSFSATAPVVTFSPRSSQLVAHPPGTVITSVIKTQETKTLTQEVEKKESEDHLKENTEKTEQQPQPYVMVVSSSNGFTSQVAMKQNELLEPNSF

With CTGGGT, the binding signal is 1.21 fold enrichment (6-mer frequency, TF over GST control) in the experiment with FLI1; 1.1 fold enrichment (6-mer frequency, TF over GST control) in the experiment with ELK1; 1.18 fold enrichment (6-mer frequency, TF over GST control) with GABPA; 1.12 fold enrichment (6-mer frequency, TF over GST control) with ERG; 1.17 fold enrichment (6-mer frequency, TF over GST control) with ELF1; 1.12 fold enrichment (6-mer frequency, TF over GST control) with EHF. Besides, the binding signal in the experiment with SPI1 was 1.13 fold enrichment (6-mer frequency, TF over GST control); with SPIB, 1.09 fold enrichment (6-mer frequency, TF over GST control); in the experiment with ELK3 it was 1.1 fold enrichment (6-mer frequency, TF over GST control); with FEV, 1.06 fold enrichment (6-mer frequency, TF over GST control); with ETV5, 1.05 fold enrichment (6-mer frequency, TF over GST control); in the experiment with HSF1, 1.04 fold enrichment (6-mer frequency, TF over GST control). Moreover, the binding signal with SPIC is 1.17 fold enrichment (6-mer frequency, TF over GST control); with ELF4, 1.13 fold enrichment (6-mer frequency, TF over GST control); with ELK4, 1.2 fold enrichment (6-mer frequency, TF over GST control); in the experiment with ETV2, 1.22 fold enrichment (6-mer frequency, TF over GST control); with ELF3, 1.12 fold enrichment (6-mer frequency, TF over GST control).
